# Among all 66,000 compounds or so, about 960 (1.5%) showed an effect of 50% or more. The sample as a whole holds a higher share of strong results than the screen did.
# Tested on: Trypanosoma brucei
# Test: Trypanosoma brucei 72 hour study
# Assay type: functional, organism-based
# Parameters: scale not given: in the data most compounds retested in dose-response had high values
structure (smiles),measurement,setting,value
Cc1nc(CN2CCO[C@@H]3CN(Cc4nccs4)C[C@@H]3C2)cs1.O=C(O)C(F)(F)F.O=C(O)C(F)(F)F,Percent Effect,"30 µM, 30.03 µM",45.29%
CC(C)CC1CC(=O)Nc2c1cnn2Cc1ccco1 (stereo unspecified),Percent Effect,"30 µM, 30.03 µM",-10.02%
Cc1ccc(C(=O)N2Cc3c(CN4CCCCC4)nn(C)c3C2)o1.O=C(O)C(F)(F)F,Percent Effect,"30 µM, 30.03 µM",0.5997%
Cc1cc(C(F)(F)F)nn1CC(C)C(=O)Nc1ccccn1 (stereo unspecified),Percent Effect,"30.3 µM, […]",13.6%
Cc1nc[nH]c1CN1CCN(C(=O)C2(C)CC2)[C@H]2CS(=O)(=O)C[C@H]21,Percent Effect,"30 µM, 30.03 µM",1.317%
CN1CCCC(c2ccnc(C(=O)NC3CC3)c2)C1 (stereo unspecified),Percent Effect,"30.3 µM, […]",-4.506%
Cc1cc(NC(C)c2nnn[nH]2)n2nc(C)c(C)c2n1 (stereo unspecified),Percent Effect,"30 µM, 30.03 µM",85.64%
O=C(c1cc2cc(F)ccc2[nH]1)N1CCC(Nc2cccnn2)CC1,Percent Effect,"30.3 µM, […]",-6.499%
CCO[C@@H]1CCN(c2ccc(C)nn2)[C@@H]1Cc1cnn(C)c1,Percent Effect,"30.3 µM, […]",-24.65%
Cl.O=C(NCc1ccccc1)C1=NOC2(CCNC2)C1 (stereo unspecified),Percent Effect,"30 µM, 30.03 µM",2.25%
CC1=CC[C@@H]2CN(C(=O)c3ccc(-c4nc[nH]n4)cc3)C[C@@H]2C1,Percent Effect,"30 µM, 30.03 µM",36.48%
N#Cc1cccc(CN2CC[C@@H]3[C@@H]2CC(=O)N3Cc2cccnc2)c1.O=C(O)C(F)(F)F.O=C(O)C(F)(F)F,Percent Effect,"30 µM, 30.03 µM",-2.932%
c1cnc(N2CCC3(CCCN(CC4CCCCC4)C3)C2)cn1 (stereo unspecified),Percent Effect,"30.3 µM, […]",-7.519%
COc1cccc(-c2noc(-c3ccc(NCC4CC4)nc3)n2)c1OC,Percent Effect,"30 µM, 30.03 µM",64.24%
CCn1ccnc1C1CCN(Cc2cccc(C)n2)CC1,Percent Effect,"30 µM, 30.03 µM",-34.54%
CN1CCCC[C@@H]2[C@H]1[C@@H](c1ccccc1)CCN2C(=O)c1ccccc1,Percent Effect,"30.3 µM, […]",97.59%
CN(C)S(=O)(=O)c1ccc(-c2nc(C#N)c(NC3CC3)o2)o1,Percent Effect,"30 µM, 30.03 µM",-26.91%
CN(C)C[C@@H]1C[C@@H]2CN(C(=O)c3ccoc3)CC[C@@H]2N1CC1CC1.O=C(O)C(F)(F)F,Percent Effect,"30.3 µM, […]",-22.29%
O=C(O)C(F)(F)F.O=C(O)C(F)(F)F.O=C(c1ccncc1)N1CCC2(CC1)CCN(Cc1ccccn1)C2=O,Percent Effect,"30 µM, 30.03 µM",-9.957%
O=C(O)C(F)(F)F.O=C(c1ccc[nH]1)N1CCn2cc(Cn3cccn3)nc2C1,Percent Effect,"30.3 µM, […]",63.53%
CC(C)COc1cncc(N2CCCN(c3ncccn3)CC2)n1,Percent Effect,"30.3 µM, […]",-75.77%
CNC(=O)CN(C)c1cncc(OCC(C)C)n1,Percent Effect,"30 µM, 30.03 µM",-18.74%
CC(C)COc1cncc(N(C)C2CCN(c3ncccn3)CC2)n1,Percent Effect,"30.3 µM, […]",90.23%
CN(C)CCOCc1nnc2n1CCN(Cc1cccs1)CC2.O=C(O)C(F)(F)F.O=C(O)C(F)(F)F,Percent Effect,"30.3 µM, […]",-17.71%
Br.Cc1ccccc1OC1CCN(CC(=O)Nc2ccn(C)n2)CC1,Percent Effect,"30.3 µM, […]",12.28%
Cc1ccccc1N1CC2(CCN(S(=O)(=O)c3ccccc3)C2)CC1=O (stereo unspecified),Percent Effect,"30.3 µM, […]",11.6%
CCOc1cc2c(cc1CN1CCC3(CCCNC3=O)C1)CCC2 (stereo unspecified),Percent Effect,"30.3 µM, […]",98.93%
CCOc1cc2c(cc1CN1CCC3(CC1)CNC(=O)C3)CCC2,Percent Effect,"30.3 µM, […]",-17.68%
CCOc1cc(Cl)c(CN2CCC3(CCCNC3=O)C2)cc1OC (stereo unspecified),Percent Effect,"30.3 µM, […]",-16.79%
O=C(N1CCCC1)N1CCC2(CCN(Cc3ccccn3)C2=O)C1.O=C(O)C(F)(F)F (stereo unspecified),Percent Effect,"30 µM, 30.03 µM",-20.49%
CC(O)c1cccc(Nc2nc(NCCO)c3ccccc3n2)c1 (stereo unspecified),Percent Effect,"30 µM, 30.03 µM",5.503%
CCN(CC)c1nc(Nc2cccc(C(C)O)c2)nc2ccccc12 (stereo unspecified),Percent Effect,"30 µM, 30.03 µM",78.38%
CCN(CC)c1nc(Nc2cccc(C(=O)O)c2)nc2ccccc12,Percent Effect,"30 µM, 30.03 µM",-36.54%
O=C(O)C(F)(F)F.O=C1NC2(CCN(C(=O)N3CCOCC3)CC2)CC1c1cccnc1 (stereo unspecified),Percent Effect,"30 µM, 30.03 µM",-17.56%
CN1CCOC(CNCc2coc(-c3ccccc3)n2)C1 (stereo unspecified),Percent Effect,"30 µM, 30.03 µM",-39%
CN1CCOC(CNC(=O)Cc2coc(-c3ccccc3)n2)C1 (stereo unspecified),Percent Effect,"30.3 µM, […]",-0.1289%
same,Percent Effect,"10 mM, 10 mM as filed; unlikely as a test dose",-18.77%
CN1CCOC(CNCc2c(Cl)nc3ccccn23)C1 (stereo unspecified),Percent Effect,"30 µM, 30.03 µM",-12.37%
Cc1ccc(-c2nc(CNCC3CN(C)CCO3)co2)cc1 (stereo unspecified),Percent Effect,"30.3 µM, […]",93.13%
same,Percent Effect,"10 mM, 10 mM as filed; unlikely as a test dose",-9.822%
CN1CCOC(CNCc2coc(-c3cccc(F)c3)n2)C1 (stereo unspecified),Percent Effect,"30.3 µM, […]",41.18%
same,Percent Effect,"10 mM, 10 mM as filed; unlikely as a test dose",-36.07%
CN(C)CC1CN(Cc2coc(-c3ccccc3)n2)CCO1 (stereo unspecified),Percent Effect,10 µM,-12.24%
same,Percent Effect,"30.3 µM, […]",1.121%
CN1CCOC(CNCc2coc(-c3cccc(Cl)c3)n2)C1 (stereo unspecified),Percent Effect,"30.3 µM, […]",98.76%
same,Percent Effect,"10 mM, 10 mM as filed; unlikely as a test dose",-110.4%
CN(C)CC1CN(Cc2coc(-c3ccccc3Cl)n2)CCO1 (stereo unspecified),Percent Effect,"30 µM, 30.03 µM",-2.77%
CN1CCOC(CNCc2coc(-c3cccs3)n2)C1 (stereo unspecified),Percent Effect,"30 µM, 30.03 µM",-23.33%
CN1CCOC(CNCc2coc(-c3ccccc3Cl)n2)C1 (stereo unspecified),Percent Effect,"30.3 µM, […]",54.4%
same,Percent Effect,"10 mM, 10 mM as filed; unlikely as a test dose",-73.24%
Cc1ccc(-c2nc(CN3CCOC(CN(C)C)C3)co2)cc1 (stereo unspecified),Percent Effect,10 µM,5.738%
same,Percent Effect,"30.3 µM, […]",-1.882%
CN(C)CC1CN(Cc2coc(-c3ccc(Cl)cc3)n2)CCO1 (stereo unspecified),Percent Effect,10 µM,-46.52%
same,Percent Effect,"30.3 µM, […]",62.36%
CCCS(=O)(=O)N1C[C@H]2C[C@H](C(=O)N3CCOCC3)[C@@H](C1)O2,Percent Effect,"30.3 µM, […]",-5.473%
CN(C)CCOCc1nnc2n1CCN(Cc1ccc(F)cc1)CC2.O=C(O)C(F)(F)F.O=C(O)C(F)(F)F,Percent Effect,"30.3 µM, […]",-11.21%
O=C(O)C(F)(F)F.O=C(c1ccco1)N1C[C@H]2CCCN(Cc3ccoc3)[C@H]2C1,Percent Effect,"30 µM, 30.03 µM",-0.7502%
CC1c2ncc(Cn3cncn3)n2CCN1CC1CCOCC1.O=C(O)C(F)(F)F (stereo unspecified),Percent Effect,"30.3 µM, […]",-11%
Fc1cccnc1N1CCOCC2(CCCN(c3nncs3)C2)C1.O=C(O)C(F)(F)F (stereo unspecified),Percent Effect,"30 µM, 30.03 µM",36.62%
CCN(CC)C(=O)CN1CCc2c(nc(C3CCNCC3)nc2NC)C1.Cl,Percent Effect,"30.3 µM, […]",-24.06%
CCn1cc(N2Cc3nc(N4CCC(C)CC4)ncc3C2=O)cn1,Percent Effect,"30.3 µM, […]",-21.22%
CN1CCOC(CNCc2nc(-c3ccoc3)no2)C1 (stereo unspecified),Percent Effect,"30 µM, 30.03 µM",-7.602%
CN1CCOC(CNCc2csc(C3CCCC3)n2)C1 (stereo unspecified),Percent Effect,10 µM,-49.15%
Cc1ccc(-c2nc(CNCC3CN(C)CCO3)cs2)o1 (stereo unspecified),Percent Effect,"30.3 µM, […]",4.391%
Cc1ccc(-c2nc(CNC3CCc4ncnn4C3)co2)c(C)c1 (stereo unspecified),Percent Effect,"30 µM, 30.03 µM",30.05%
CN1CCOC(CNCc2coc(-c3ccc(Cl)cc3)n2)C1 (stereo unspecified),Percent Effect,"30.3 µM, […]",99.53%
same,Percent Effect,"10 mM, 10 mM as filed; unlikely as a test dose",19.14%
Cc1ccc(-c2nc(CNCC3CN(C)CCO3)co2)c(C)c1 (stereo unspecified),Percent Effect,"30.3 µM, […]",99.99%
same,Percent Effect,"10 mM, 10 mM as filed; unlikely as a test dose",61.89%
CN(C)CCCN(Cc1cnn(C)c1)Cc1ccco1.O=C(O)CC(O)(CC(=O)O)C(=O)O,Percent Effect,"30.3 µM, […]",-23.52%
O=C(O)C(F)(F)F.O=C(O)C(F)(F)F.c1cncc(CN2Cc3nccn3CC(Cn3cccn3)C2)c1 (stereo unspecified),Percent Effect,"30.3 µM, […]",-81.67%
Cc1cc(-c2cnc(N3CCSCC3)nc2C(C)C)on1,Percent Effect,"30.3 µM, […]",-15.33%
Cc1noc(C)c1CN1CCOCC12CCN(c1cnccn1)CC2.O=C(O)C(F)(F)F,Percent Effect,"30.3 µM, […]",-24.7%
Cc1ccccc1NC(=O)Nc1cc(N2CCCC2)ncn1,Percent Effect,"30.3 µM, […]",-35.39%
CC1CCN(c2cc(NC(=O)C3CC3)ncn2)CC1,Percent Effect,"30.3 µM, […]",71.79%
Cc1nc(C)c(C(=O)Nc2cc(N3CCC(C)CC3)ncn2)s1,Percent Effect,"30.3 µM, […]",-16.43%
COc1ccc(-c2csc3c2c(N)nc(=O)n3CCCN(C)C)cc1,Percent Effect,"30 µM, 30.03 µM",-33.83%
CCCNC(=O)C1CCN(Cc2csc(C(C)(C)C)n2)CC1,Percent Effect,"30 µM, 30.03 µM",-44.58%
CCOC(=O)C1CCN(Cc2csc(C(C)(C)C)n2)CC1,Percent Effect,"30 µM, 30.03 µM",96.9%
CN(C)C(=O)C1CCN(Cc2csc(C(C)(C)C)n2)CC1,Percent Effect,10 µM,-5.321%
CC(=O)Nc1cccc(CN2CCCC2C(=O)Nc2nccs2)c1 (stereo unspecified),Percent Effect,"30.3 µM, […]",-3.044%
O=C(Nc1nccs1)C1CCCN1Cc1ccccn1 (stereo unspecified),Percent Effect,"30.3 µM, […]",98.2%
CCNc1ccnc(CN2CCCC2C(=O)Nc2nccs2)c1 (stereo unspecified),Percent Effect,"30.3 µM, […]",28.37%
O=C(NC[C@]12COC[C@H]1CN(Cc1cccs1)C2)c1ccsc1.O=C(O)C(F)(F)F,Percent Effect,"30 µM, 30.03 µM",48.3%
O=C(O)C(F)(F)F.c1csc(CN2CCn3c(Cn4cncn4)cnc3C2)c1,Percent Effect,"30.3 µM, […]",-144.4%
CC1=N[C@@]2(CC[C@@H]3CN(CC4CC4)C[C@@H]32)C(=O)N1CC1CC1.O=C(O)C(F)(F)F,Percent Effect,"30.3 µM, […]",-38.25%
Cc1cnn(CCNCc2nnc(-c3occc3C)o2)c1,Percent Effect,10 µM,-38.66%
O=C(O)C(F)(F)F.O=C(O)C(F)(F)F.c1cnc(N2CCC3(CCN(CC4CCOC4)CC3)CC2)nc1 (stereo unspecified),Percent Effect,"30 µM, 30.03 µM",-26.62%
O=C(O)C(F)(F)F.O=C(O)C(F)(F)F.OCCN1CC2(CCN(CC3CC3)CC2)c2ccccc21,Percent Effect,"30 µM, 30.03 µM",101.2%
O=C(O)C(F)(F)F.c1cnc(N2CCCC3(CCN(CC4CCOC4)CC3)C2)nc1 (stereo unspecified),Percent Effect,"30 µM, 30.03 µM",56.13%
Cc1ccc(CN2CCC3(C2)C(=O)N(CC2CC2)c2ccccc23)s1.O=C(O)C(F)(F)F (stereo unspecified),Percent Effect,"30.3 µM, […]",92.57%
O=C(O)C(F)(F)F.c1cnc(N2CC3(CCN(CC4CCOC4)CC3)c3ccccc32)nc1 (stereo unspecified),Percent Effect,"30 µM, 30.03 µM",-50.98%
CC(C)CN1C(=O)C2(CCN(CC3CCOCC3)C2)c2ccccc21.O=C(O)C(F)(F)F (stereo unspecified),Percent Effect,"30.3 µM, […]",-1.145%
CC(C)N1CCC2(CCCN(c3nccc(C(F)(F)F)n3)C2)CC1.O=C(O)C(F)(F)F,Percent Effect,"30.3 µM, […]",63.32%
CN1CCC2(CCCN(c3nccc(C(F)(F)F)n3)C2)CC1.O=C(O)C(F)(F)F,Percent Effect,"30.3 µM, […]",3.781%
O=C(O)C(F)(F)F.O=C(O)C(F)(F)F.c1cnc(N2CCCC3(CCN(c4ncccn4)C3)C2)nc1 (stereo unspecified),Percent Effect,"30 µM, 30.03 µM",-31.26%
Cc1ccc(CN2CCC3(C2)C(=O)N(CC(N)=O)c2ccccc23)s1 (stereo unspecified),Percent Effect,"30 µM, 30.03 µM",-6.982%
O=C(O)C(F)(F)F.c1cnc(N2CCC3(CCN(CC4CCOC4)CC3)C2)nc1 (stereo unspecified),Percent Effect,"30 µM, 30.03 µM",-13.94%
O=C(O)C(F)(F)F.O=C1CC2(CCN(CC3CCOC3)CC2)c2ccccc2N1CC1CC1 (stereo unspecified),Percent Effect,"30.3 µM, […]",-4.569%
COc1cccc(CN2CCCC2c2ccc[nH]2)c1 (stereo unspecified),Percent Effect,"30 µM, 30.03 µM",1.101%
CNC(=O)c1ccc(C2CCCN(C(=O)c3sc(C)nc3C)C2)nc1 (stereo unspecified),Percent Effect,"30.3 µM, […]",-1.908%

# From ChEMBL document CHEMBL3988442, “University of Dundee, Small-Polar-MMV Screening Library” (2021)
